Data published in PubChem BioAssay (Tox21).
“And” between values parts separate entries of the source, which are not always exact repeats. Equal entries are not always repeated. Inconclusive results are not listed. The source made the active and inactive calls. Calls follow the shape of the dose curve; as a rule, active = well fitted inhibition curve with a large enough effect in the repeat runs; inconclusive = weak or mixed curves; inactive = no such curve, though single readings can be large or run the other way.

What follows are compounds tested against Cytochrome P450 3A4 (Homo sapiens) (UniProt P08684) (assay: Cytochrome P450 Family 3 Subfamily A Member 4 (CYP3A4) small molecule antagonists: luciferase reporter qHTS assay (AID 1671201; also: nearly all actives have a fitted effect of over 50% in size)). Settings: P450-Glo CYP3A4 enzyme, luciferin luminescence, 1 h; series mostly up to 115 µM.
Method in brief: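 Luminescent readout (RLU) proportional to CYP3A4 activity, from luciferin generated off a proluciferin substrate. Enzyme–substrate mix plus compound 10 min at room temp, NADPH regeneration 1 h, detection reagent 20 min.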
Potency is read from the fitted curve at half-maximal effect.

Cytochrome P450 3A4 (Homo sapiens), sequence (P08684 whole entry, looked up): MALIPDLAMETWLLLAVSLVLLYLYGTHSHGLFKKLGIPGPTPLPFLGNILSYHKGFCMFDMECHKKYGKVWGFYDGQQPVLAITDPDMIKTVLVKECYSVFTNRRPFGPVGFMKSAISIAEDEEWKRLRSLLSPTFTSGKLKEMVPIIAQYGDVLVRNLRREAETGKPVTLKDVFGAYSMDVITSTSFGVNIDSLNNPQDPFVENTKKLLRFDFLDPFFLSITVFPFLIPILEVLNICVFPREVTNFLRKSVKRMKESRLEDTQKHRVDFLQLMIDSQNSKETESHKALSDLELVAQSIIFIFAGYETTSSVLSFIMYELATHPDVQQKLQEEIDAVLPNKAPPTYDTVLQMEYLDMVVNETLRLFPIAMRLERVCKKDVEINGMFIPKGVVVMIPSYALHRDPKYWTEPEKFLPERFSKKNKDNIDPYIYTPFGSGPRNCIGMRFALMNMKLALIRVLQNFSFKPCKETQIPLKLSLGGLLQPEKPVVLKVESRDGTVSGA

SMILES	Potency
CC(C)(C)c1ccc(O)c(C(C)(C)C)c1	35.6 µM (active)
Cc1cc(Cc2cc(C)cc(C(C)(C)C)c2O)c(O)c(C(C)(C)C)c1	5.67 µM (active) and 8.94 µM (active)
CC(C)CCCCCCc1ccc(O)cc1	16.2 µM (active)
Nc1nc(=S)c2[nH]cnc2[nH]1	inactive
NC(=Nc1ccccc1)Nc1ccccc1	inactive
C1COC(NC(C2CC2)C2CC2)=N1	inactive
CCCCOCCOC(=O)c1ccccc1C(=O)OCCOCCCC	12.4 µM (active) and 17.8 µM (active)
CC(=O)Nc1ccc(C(=O)CCl)cc1	inactive
CCC(=O)/C=C/C1C(C)=CCCC1(C)C (stereo not given)	71.2 µM (active) and 20 µM (active)
BrC1CCC(Br)C(Br)CCC(Br)C(Br)CCC1Br (stereo not given)	1.41 µM (active) and 1.51 µM (active)
